Screens from PubChem.
VLA-4 inh = inhibition in human VLA-4 binding assay, primary screen, VLA-4 allosteric modulator project, MLPCN library, flow cytometry, VLA-4 expressing cells; Integrin alpha-4 (Homo sapiens), P13612; ligand binding flow cytometry; inhibition, % (about 7 µM as worked out from the volumes in the protocol); actives 0.2% (n = 330,000); AID 2557, 2010; in the data active means inhibition above about 50%
GRK2 inh = compounds blocking aptamer binding on GRK2 – biochemical, human GRK2, bead flow cytometry, HTS, primary screen | Beta-adrenergic receptor kinase 1 (Homo sapiens), P25098 | FAM-aptamer displacement from GRK2 | inhibition of aptamer binding, % at 10 µM | actives 0.59% (n = 330,000);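 active means inhibition of aptamer binding above 40%, roughly 3 SD of noise, on plates passing a quality check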;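 further: median bead fluorescence of bound FAM aptamer so fluorescent compounds give negative values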
Target sequence (P25098 whole entry, looked up): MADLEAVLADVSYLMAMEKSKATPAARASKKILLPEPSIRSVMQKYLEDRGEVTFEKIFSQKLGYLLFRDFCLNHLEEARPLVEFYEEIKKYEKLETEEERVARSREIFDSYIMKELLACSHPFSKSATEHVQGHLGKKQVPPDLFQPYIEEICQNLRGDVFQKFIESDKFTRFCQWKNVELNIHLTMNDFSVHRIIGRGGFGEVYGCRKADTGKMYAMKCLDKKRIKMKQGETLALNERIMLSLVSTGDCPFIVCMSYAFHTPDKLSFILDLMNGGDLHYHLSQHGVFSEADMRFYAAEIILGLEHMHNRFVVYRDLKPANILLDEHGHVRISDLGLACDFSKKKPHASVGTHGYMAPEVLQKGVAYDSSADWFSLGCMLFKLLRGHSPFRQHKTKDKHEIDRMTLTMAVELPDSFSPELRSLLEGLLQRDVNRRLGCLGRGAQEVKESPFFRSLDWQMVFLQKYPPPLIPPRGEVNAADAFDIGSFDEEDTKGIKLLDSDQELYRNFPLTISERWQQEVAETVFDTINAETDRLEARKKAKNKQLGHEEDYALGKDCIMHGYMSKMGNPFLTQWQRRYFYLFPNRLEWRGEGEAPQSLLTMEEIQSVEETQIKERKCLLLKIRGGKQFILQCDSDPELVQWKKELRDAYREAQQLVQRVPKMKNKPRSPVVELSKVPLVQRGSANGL
Bfl-1 A1 inh = caspase 3/7 activation in MEF A1-2A-BIM cells, primary screen, A1 inhibitor project, cell-based, luminescence, HTS; Caspase-Glo 3/7 luminescence, 3 h; percent of clofoctol response, vehicle zero; caspase activation, % (test concentration not listed); actives 0.066% (n = 330,000);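 active means over half of replicate activation scores above 10%, or exactly half above 10 with the replicate mean above 10; inconclusive means replicate mean below 10 yet half the replicates above 10; inactive means over half of replicates below 10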
B2AR ag = beta2AR agonists driving receptor internalization, primary screen, cell-based, FAP fluorogen, flow cytometry. response, % (concentration not given with the values). Beta-2 adrenergic receptor (Homo sapiens), P07550. AID 504454, 2011. actives 0.43% (n = 340,000). Am2.2-beta2AR cells;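 active means response above a set limit, near 3 SD of response in nonfluorescent compounds, cut at about 42% in these data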
NTR1 ag = agonists of human NTR1, primary screen, imaging, U2OS cells, beta-arrestin-GFP, high content; activation, % at 20 µM; Neurotensin receptor type 1 (Homo sapiens), P30989; actives 0.17% (n = 330,000); NTR1-U2OS beta-arrestin-GFP spot imaging, agonist mode; AID 493036, 2011;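 active means activation at or above 40% of the spot to cytoplasm intensity ratio, with at least 20 cells analyzed; inconclusive means wells under 20 cells, flagged as cytotoxic or low count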;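 further: 0% = DMSO without peptide and 100% = 100 nM NTR1 peptide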
VLA-4 mod pick = retest of VLA-4 allosteric modulators, confirmation, cell-based, cherry-picked plates, U937, HUTS-21 LIBS antibody; shares compounds with VLA-4 inh; U937 cells, HUTS-21 LIBS mAb binding, flow cytometry; LDV ligand present at threefold Kd; inhibition, % at 6.7 µM; actives 2% (n = 1,300); in the data active means inhibition above about 40%;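 further: 0% = ligand without compound and 100% = no ligand background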
Starred values were filed as active, the others as inactive; ? = inconclusive; . = no result shown; ! = not confirmed by another sample. An excerpt weighted towards active compounds, which were near 1.3% of everything screened.

SMILES	VLA-4 inh	GRK2 inh	Bfl-1 A1 inh	B2AR ag	NTR1 ag	VLA-4 mod pick
Cc1cc(S(=O)(=O)Nc2ccc(N3CCOCC3)cc2)ccc1Br	13	2	0	-9	1	.
Cc1ccc(NC(=O)CN2C(=O)N/C(=C/c3ccc(N4CCOCC4)cc3)C2=O)cc1	-7	1	-1	-5	0	.
COc1ccc(O)c(/C=C2/SC(=S)N(Cc3ccccc3)C2=O)c1	-217	6	0	-411	-3	.
O=C(CSc1ccccc1F)NCC1(N2CCCCC2)CCCCC1	-7	3	-1	4	-1	.
O=C(OCc1c(F)cccc1Cl)c1cccnc1Cl	51*	4	-1	-1	-1	4
O=C1CCc2ccc(NC(=O)C3CC3)cc2N1	55*	0	0	9	1	-9
COc1ccc(S(=O)(=O)N(C)CC(=O)NCc2ccccc2)cc1OC	15	1	2	-5	1	-1
Nc1ncnc2c1ncn2[C@@H]1O[C@H](CO)[C@@H](O)[C@@H]1O	-23	0	2	-8	-2	2
C=CCOc1ccc(C(=O)Nc2ccccc2C(=O)NCc2cccnc2)cc1	-10	0	1	-29	2	.
Nc1nc(Nc2ccccc2)nc2c1ncn2[C@@H]1O[C@H](CO)[C@@H](O)[C@H]1O	56*	2	1	6	0	14
c1ccc(CN2CCC(N3CCC(N4CCCCCC4)CC3)CC2)cc1	5	0	0	-8	1	.
CCCOc1cccc(C2C(C(=O)c3ccc(C)o3)=C(O)C(=O)N2c2nc(C)c(C(C)=O)s2)c1 (stereo unspecified)	-11	15	0	-2	0	.
COc1ccc(-n2c(Cc3cc(=O)[nH]c(=O)[nH]3)nnc2SCC(=O)N2CCC(C)CC2)cc1	10	0	-1	0	0	0
O=C(Cn1cnc2ccccc2c1=O)N1CCN(S(=O)(=O)c2ccc(F)cc2)CC1	-3	0	0	-2	2	.
CC[C@@H]1C=C(C(=O)O)[C@H](c2ccc(C)cc2)N1S(=O)(=O)c1ccc(C)cc1	36	0	-1	6	1	0
COc1ccc(CNC(=O)Cn2c(=O)oc3ccccc32)cc1OC	97*	2	0	4	-1	-11
c1ccc(-c2sc3ccccc3c2-c2ccc(OCCN3CCCCC3)cc2)cc1	17	0	?	0	0	-8
COc1ccc(-c2sc3cc(OC)ccc3c2-c2ccc(OCCN3CCOCC3)cc2)cc1	.	0	.	-2	9	0
CCOC(=O)c1c(C)[nH]c(C(=O)COC(=O)c2ccncc2)c1C	4	1	0	-6	-1	-5
O=C(CCN1CCCCCC1)c1ccccc1	7	2	0	17	0	.
C[C@]12CCC(=O)C=C1CC[C@@H]1[C@@H]2[C@@H](O)C[C@@]2(C)[C@H]1CC[C@]2(O)C(=O)COC(=O)CCC(=O)O	53*!	8	-1	0	0	4
N#CCC(=O)Nc1ccc(C(=O)NCCC(c2ccccc2)c2ccccc2)cc1	0	0	0	-9	5	.
COc1cccc(-n2c(Cc3cc(=O)[nH]c(=O)[nH]3)nnc2SCC(=O)N2CCCC2)c1	-8	3	0	-2	-2	15
O=C(NNC(=O)c1ccc(Br)s1)c1cccc(Cl)c1	6	2	0	1	0	.
COc1ccccc1NC(=O)c1c(C)oc2c1CCCC2	93*	1	1	-9	0	4
COc1ccc(S(=O)(=O)NCC(=O)O)cc1C(=O)NC1CCCCC1	41	0	0	0	1	-7
